{
  "source": "PubChem BioAssay (NCATS)",
  "note": "Inconclusive results are not listed. A call without a number means that no potency is given here. Activity calls are given as the source filed them. The call rests on the fitted dose curve; in most records, active means well fitted inhibition curve with a large enough effect; inconclusive means small, poorly fitted or top-dose-only effect; inactive means flat fitted curve, though single readings scatter. Potency means the concentration at half of the fitted maximal effect.",
  "data": [
    {"molecular_target": "Dual specificity protein kinase CLK4 (Homo sapiens) (UniProt Q9HAZ1)", "sequence (Q9HAZ1 whole entry, looked up)": "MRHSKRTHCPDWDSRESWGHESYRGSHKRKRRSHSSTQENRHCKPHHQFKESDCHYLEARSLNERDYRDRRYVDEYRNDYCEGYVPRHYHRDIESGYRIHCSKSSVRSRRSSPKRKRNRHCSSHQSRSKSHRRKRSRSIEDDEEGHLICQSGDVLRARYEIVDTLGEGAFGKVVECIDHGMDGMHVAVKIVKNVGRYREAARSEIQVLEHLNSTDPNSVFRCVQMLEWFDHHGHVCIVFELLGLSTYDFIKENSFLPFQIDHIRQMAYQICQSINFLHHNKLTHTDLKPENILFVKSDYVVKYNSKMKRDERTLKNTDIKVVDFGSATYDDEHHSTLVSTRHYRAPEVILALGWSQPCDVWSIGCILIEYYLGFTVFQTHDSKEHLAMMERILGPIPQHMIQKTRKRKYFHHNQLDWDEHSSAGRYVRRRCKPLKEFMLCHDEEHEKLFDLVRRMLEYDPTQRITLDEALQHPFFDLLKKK", "assay": "qHTS Assay for Inhibitors of CDC-like Kinase 4 (ADP-FP Assay) (AID 1795); further: nearly all actives have a fitted effect of over 60% in size", "conditions": "Transcreener ADP fluorescence polarization; series mostly up to 50 µM", "description": "NIH Molecular Libraries Probe Production Centers Network [MLPCN] NIH Chemical Genomics Center [NCGC] MLPCN Grant: 1R03MH084827-01 Assay Submitter (PI): Tom Misteli NCGC Assay Overview: Clk4 (Invitrogen cat # PV3839) was assayed using ATP and the RS repeat peptide (AnaSpec cat # 61722) as substrates using Transcreener (trade mark), a competitive fluorescence polarization (FP) assay. For the present assay, we used the Orange TranscreenerTM ADP2 (BellBrooks Labs, Madison, Wis) detection system to monitor ADP production in the kinase reaction. […] This allows the ADP tracer to freely rotate leading to a decrease in the observed FP value. The amount of ADP produced can then be calculated using a calibration curve. The positive control for the assay was TG003 (Sigma-Aldrich, cat # 300801-52-9) which is a Clk4 inhibitor [2].\nNCGC Assay Protocol Summary: Two uL/well of substrate-buffer solution (100 uM RS peptide, 1 uM ATP, 25 mM Tris pH7.5, 10 mM MgCl2, 0.5 mM EGTA, 2.5 mM DTT, 0.01% Triton X-100 final concentration) was dispensed into 1,536-well assay plates (Greiner, solid black medium-binding plates) with Aurora Discovery BioRAPTR Flying Reagent Dispenser (FRD; Beckton-Dickenson). Using a Kalypsys pin tool equipped with a 1,536-pin tool, 23 nL of compound solution was transferred to the assay plate. Two uL/well Clk4-buffer solution (6.25 nM Clk4, 25 mM Tris pH 7.5, 10 mM MgCl2, 0.5 mM EGTA, 2.5 mM DTT, 0.01% Triton X-100, final concentration) was then added using the FRD yielding a total kinase reaction volume of 4 uL/ well. Then 4 uL/well of detection mixture (4 nM orange fluorescent tracer, 1 ug/mL ADP antibody, final concentration) was then added after an hour and the polarization signal was measured using the EnVision plate reader (PerkinElmer, Waltham, MA) after 30 min of room temperature incubation using the following filters and program settings: BODIPY TMR FP dual Enh mirror (barcode 682); BODIPY-TMR 531 (barcode 105) excitation; BODIPY-TMR FP P/S polarized 595 nm filters (barcodes 210 and 211, respectively); 100% light; 150 flashes; 1.35 G-factor; Detector gains were 685 for the 1st detector; 630 for the 2nd detector.", "values": [
      {"smiles": "CN(C)c1nc(-c2ccc3c(c2)OCO3)nc2ccccc12", "Potency": "inactive"},
      {"smiles": "O=c1c(CCc2ccccc2)nc2cnc(N3CCNCC3)nc2n1-c1ccccc1", "Potency": "inactive"},
      {"smiles": "CCNc1ncc2nc(-c3ccccc3)c(=O)n(CCC#N)c2n1", "Potency": "inactive"},
      {"smiles": "CN1CCN(c2ncc3nc(-c4cn(C)c5ccccc45)c(=O)n(CCC#N)c3n2)CC1", "Potency": "inactive"},
      {"smiles": "COc1ncc2nc(-c3ccccc3)c(=O)n(CCc3ccccc3)c2n1", "Potency": "inactive"},
      {"smiles": "COCCn1c(=O)c(-c2ccccc2)nc2cnc(Oc3cccc(Cl)c3)nc21", "Potency": "inactive"},
      {"smiles": "O=c1c(-c2ccccc2)nc2cnc(Oc3ccccc3)nc2n1C[C@H]1CCCO1", "Potency": "inactive"},
      {"smiles": "COc1ccc(Oc2ncc3nc(-c4ccc(F)cc4)c(=O)n(C[C@H]4CCCO4)c3n2)cc1", "Potency": "inactive"},
      {"smiles": "COc1cccc(Nc2ncc3ncc(=O)n(CCC#N)c3n2)c1", "Potency": "2.51 µM (active)"},
      {"smiles": "CN(C)C(=O)c1ccc(-c2nc(N3CCOCC3)c3ccccc3n2)cc1", "Potency": "inactive"},
      {"smiles": "N#CCCn1c(=O)c(-c2cccc(C#N)c2)nc2cnc(Oc3cccc(Cl)c3)nc21", "Potency": "inactive"},
      {"smiles": "O=c1c(-c2ccccc2)nc2cncnc2n1Cc1ccccc1", "Potency": "inactive"},
      {"smiles": "COCCn1c(=O)c(-c2cccs2)nc2cnc(Oc3ccccc3)nc21", "Potency": "inactive"},
      {"smiles": "COc1ccc(CNc2ncncc2-c2ccccc2OC)c(OC)c1", "Potency": "inactive"},
      {"smiles": "CN(Cc1ccco1)c1ncnc2ccc(-c3cccc(NS(C)(=O)=O)c3)cc12", "Potency": "7.94 µM (active)"},
      {"smiles": "COc1ccc(CNc2cc(-c3cccc(NS(C)(=O)=O)c3)ncn2)c(OC)c1", "Potency": "inactive"},
      {"smiles": "COc1ccccc1CNc1nc(-c2ccoc2)nc2ccccc12", "Potency": "inactive"},
      {"smiles": "COc1cccc(-c2nc(NC3CC3)c3ccccc3n2)c1", "Potency": "2.82 µM (active)"},
      {"smiles": "COc1ccccc1CNc1ncnc2ccc(-c3cccc(NS(C)(=O)=O)c3)cc12", "Potency": "7.08 µM (active)"},
      {"smiles": "COCCn1c(=O)c(CCc2ccccc2)nc2cnc(N(C)C)nc21", "Potency": "inactive"},
      {"smiles": "CCNc1ncc2nc(CCc3ccccc3)c(=O)n(C3CC3)c2n1", "Potency": "inactive"},
      {"smiles": "O=c1c(CCc2ccccc2)nc2cncnc2n1Cc1ccccc1", "Potency": "inactive"},
      {"smiles": "O=c1c(-c2cccc(F)c2)nc2cncnc2n1Cc1ccc(F)cc1", "Potency": "inactive"},
      {"smiles": "COc1cccc(-c2nc(N(C)C)c3ccccc3n2)c1", "Potency": "11.2 µM (active)"},
      {"smiles": "COc1cccc(-c2cncnc2NCCN2CCOCC2)c1", "Potency": "inactive"},
      {"smiles": "Cc1cnc(CNc2ncnc3ccc(-c4ccccc4Cl)cc23)cn1", "Potency": "10 µM (active)"},
      {"smiles": "COCCn1c(=O)c(-c2cccc(C#N)c2)nc2cnc(OCc3ccccc3)nc21", "Potency": "inactive"},
      {"smiles": "Cn1cc(-c2nc3cnc(N4CCNCC4)nc3n(CCc3ccccc3)c2=O)c2ccccc21", "Potency": "inactive"},
      {"smiles": "Cn1c(=O)c(-c2ccc(Cl)cc2)nc2cncnc21", "Potency": "inactive"},
      {"smiles": "COc1ccccc1CNc1nc(-c2ccc(C(=O)N(C)C)cc2)nc2ccccc12", "Potency": "inactive"},
      {"smiles": "COc1ccc2[nH]cc(CCNc3ncnc4ccc(-c5ccccc5OC)cc34)c2c1", "Potency": "inactive"},
      {"smiles": "c1ccc(Nc2nc(-c3cccnc3)nc3ccccc23)cc1", "Potency": "2 µM (active)"},
      {"smiles": "COc1cccc(-c2ccc3ncnc(N4CCNCC4)c3c2)c1", "Potency": "1 µM (active)"},
      {"smiles": "COc1ccc(CNc2nc(-c3cccnc3)nc3ccccc23)c(OC)c1", "Potency": "inactive"},
      {"smiles": "COc1ccc(-c2nc3cnc(Oc4cccc(Cl)c4)nc3n(C[C@H]3CCCO3)c2=O)cc1", "Potency": "inactive"},
      {"smiles": "COCCn1c(=O)c(-c2cccs2)nc2cnc(N3CCNCC3)nc21", "Potency": "inactive"},
      {"smiles": "O=c1c(CCc2ccccc2)nc2cnc(Oc3ccccc3)nc2n1C1CC1", "Potency": "inactive"},
      {"smiles": "CN(C)c1ccc(-c2cncnc2NCCN2CCOCC2)cc1", "Potency": "inactive"},
      {"smiles": "COc1ccccc1-c1nccc(NCc2cccs2)n1", "Potency": "inactive"},
      {"smiles": "N#CCCn1c(=O)c(-c2ccc(Cl)cc2)nc2cnc(N3CCOCC3)nc21", "Potency": "inactive"}
    ]}
  ]
}
